# Screening results: PubChem BioAssay, several laboratories
# Rows were chosen to be rich in hits. Some 5.2% of all compounds tested hit in one or more screens of this group.
# Calb biofilm kill: kills Candida albicans biofilms. C. albicans biofilm + clotrimazole, Alamar Blue. hit rate 0.14% among 85,000. inhibition, % at 6 µM. AID 834;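 active = inhibition above 20%; inactive = inhibition below 20%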;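 also: preformed 24 hr biofilms exposed to compound for 48 hr; 0% = biofilm without compound and 100% = blank killed by clotrimazole plus chlorhexidine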
# PostGolgi ctrl: growth of the yeast control strain, post-Golgi counter-screen | efflux-deficient yeast background strain, growth absorbance A615, 16 h | inhibition, % at 10 µM | hit rate 5% among 98,000
# PostGolgi yeast: growth inhibition of a yeast mutant, post-Golgi transport screen; hit rate 0.9% among 98,000; post-Golgi transport phenotypic cell assay; inhibition, % at 10 µM;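 also: yeast cells grown in 1536-well plates; yeast grown about 18 h at 30C before absorbance read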
# EphB4 antag: antagonists of human EphB4-ephrin-B2 interaction; P54760; EphB4 LBD / TNYL-RAW-Alexa532 peptide, fluorescence polarization; inhibition, % at 7 µM; hit rate 0.15% among 97,000;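 active = inhibition above the screen-wide mean inhibition plus 3 SD, cut at about 15% in these data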;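 also: 0% = DMSO wells and 100% = excess unlabeled TNYL-RAW peptide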
# Starred values were filed as active, the others as inactive; · = no result given. Rule as the data show it, unless noted: active = inhibition above about 30%; inactive = the rest.
SMILES,Calb biofilm kill,PostGolgi ctrl,PostGolgi yeast,EphB4 antag
O=C(Cc1cccc2ccccc12)N/N=C/c1ccc(Sc2nc3ccccc3s2)o1,·,35*,7,1
Cc1ccc(S(=O)(=O)c2c(N)n(Cc3ccco3)c3nc4ccccc4nc23)cc1C,1,6,-1,2
Cc1cc(/C=C2\SC(=S)NC2=O)c(C)n1C,·,52*,4,7
Cc1ccc(-c2[nH]c3ccccc3c2C(C[N+](=O)[O-])c2ccco2)cc1 (stereo not drawn),4,30*,3,2
O=C(c1ccc(F)cc1)C1CCN(C(=O)NC2CCCCC2)CC1,3,0,1,-7
Oc1c(C=Nc2cccnc2)sc2ccccc12,3,31*,3,-2
Cc1cccc(-n2nnc(C(=O)Nc3ccc(F)cc3)c2N)c1,-5,11,1,6
CC(C)(C)n1nnnc1CN1CCSCC1,6,4,5,-6
CCn1c(=O)c2ccccc2n2c(SCC(=O)NCc3cccs3)nnc12,5,0,6,-5
O=C(Nc1ccccc1)C1=C(O)CC(c2ccco2)CC1=Nc1ccccc1 (stereo not drawn),3,31*,69*,-10
CCOC(=O)C1CCCc2c1[nH]c1c(C(N)=O)cccc21 (stereo not drawn),-4,34*,7,2
O=C(C1CC1)N1CCc2cc(Br)cc(S(=O)(=O)N3CCCCCC3)c21,7,41*,-1,·
S=c1nc2ccccc2c2nc(-c3ccccc3)[nH]n12,6,44*,7,-3
O=C1C(=O)c2c(C(=O)c3ccccc3)coc2-c2ccccc21,-1,45*,59*,-1
NC(=O)NC(c1ccccc1)c1cccc2ccccc12 (stereo not drawn),2,17,3,-8
O=C(NC(C(=O)c1ccccc1)N1CCOCC1)c1cccs1 (stereo not drawn),7,33*,5,-4
CC(=O)Nc1ccc(S(=O)(=O)N(Cc2ccco2)CC2CCCO2)cc1 (stereo not drawn),9,5,3,·
Cc1ccc(C2Oc3ccccc3C3=C2C(c2cccs2)n2ncnc2N3)cc1 (stereo not drawn),0,39*,18,5
COc1cccc(C(=O)Nc2ccc3nc(N4CCN(c5ncccn5)CC4)cc(C)c3c2)c1OC,·,41*,-2,-4
O=C(c1noc2c1CCc1ccccc1-2)N1CCOCC1,3,0,13,-6
Cc1ccccc1NC(=O)c1ccc(-c2ccc(Cl)cc2Cl)o1,-2,54*,-1,3
O=C(O)CC(Cc1ccccc1)c1ccc2c(c1)OCO2 (stereo not drawn),7,-7,7,0
C=CCn1c(SC(C)C(=O)NCCC2=CCCCC2)nc2ccccc2c1=O (stereo not drawn),3,32*,-7,-5
CCc1cc(C(c2ccc(F)cc2)N2CCOCC2)c(NC(=O)c2ccccc2)s1 (stereo not drawn),·,11,32*,-1
O=C(NCc1ccccn1)C1CCN(S(=O)(=O)N2CCCC2)CC1,2,39*,-1,·
SMILES,Calb biofilm kill,PostGolgi ctrl,PostGolgi yeast,EphB4 antag
Cc1ccc(NS(=O)(=O)c2ccc(OCC(=O)N3CCOCC3)cc2)cc1,4,33*,2,5
COc1cccc(NC(=O)CN2C(=O)COc3ccc(Cl)cc32)c1,18,7,4,-1
Cc1cc(C)nc(SCc2nnc(SCC(=O)Nc3nccs3)n2C)n1,3,·,·,3
CCn1c(=O)c2c(nc3n2CCCN3CCc2ccccc2)n(C)c1=O,·,12,3,2
Cn1cc(C(=O)c2ccc(Cl)cc2)cc1-c1nc2ccccc2n1C,9,40*,9,-1
COC(=O)c1ccc(N2CCCCC2)c(NS(=O)(=O)c2ccc(C)cc2)c1,1,30*,17,8
O=C(c1ccc(COc2ccc3c(c2)CCC3)o1)N1CCN(c2ccccc2)CC1,·,·,·,2
O=C(N/N=C\c1cn(-c2ccccc2)nc1-c1ccccc1)c1ccc2c(c1)OCO2,·,34*,-6,-14
CCOC(=O)c1ccc(NS(=O)(=O)c2cnc[nH]2)cc1,7,-3,7,·
CCN(CC)S(=O)(=O)c1cccc(-c2nnc(SCC#N)n2Cc2ccccc2)c1,18,33*,-4,·
COc1ccc(-c2cc(C(F)(F)F)nc(S(C)(=O)=O)n2)cc1,·,62*,68*,0
Cc1ccc(C(=O)NCc2ccco2)cc1S(=O)(=O)N1CCCCC1,7,-3,-9,3
C=CCc1c(C)nc(SC)nc1Nc1ccc(C(C)=O)cc1,9,31*,6,1
COc1ccc(S(=O)(=O)N2CCOCC2)cc1Cl,-4,1,-7,4
Clc1ccc(-n2nnnc2SCc2c(-c3ccccc3)nc3sccn23)cc1,5,35*,1,6
CCS(=O)(=O)Nc1ccc(C2=NN(C(=O)c3ccco3)C(c3ccc(C)cc3)C2)cc1 (stereo not drawn),·,-5,-4,-2
c1ccc(-c2ccc(-n3ccnc3)cc2)cc1,0,20,8,8
O=S(=O)(Cc1ccc(Cl)cc1)N1CCN(Cc2ccccc2)CC1,9,5,-3,10
O=S(=O)(c1ccc(F)cc1)N(CCO)CC(O)Cn1c2ccccc2c2ccccc21 (stereo not drawn),1,11,16,-3
COc1ccnc(N2CCN(c3ccccc3)CC2)c1C#N,·,2,3,9
c1ccc(-c2nn3c(Cn4cnc5ccccc54)nnc3s2)cc1,5,24,-2,2
O=C(/C=C/c1ccc(Cl)cc1)N1CCN(c2ncccn2)CC1,·,-2,7,2
COC(=O)Nc1ccc(S(=O)(=O)N2CCC(Cc3ccccc3)CC2)cc1,·,35*,3,5
Fc1cccc(-c2cc3nc(-c4ccccc4)cc(N4CCC5(CC4)OCCO5)n3n2)c1,8,·,·,4
COc1ccc2nc(SCC(=O)Nc3ccc(S(=O)(=O)N4CCCC4)cc3)c(C#N)cc2c1,6,33*,12,4
SMILES,Calb biofilm kill,PostGolgi ctrl,PostGolgi yeast,EphB4 antag
CCCn1c(SCCc2ccccc2)nc2c1c(=O)[nH]c(=O)n2C,4,20,2,·
COC(=O)c1ccc(N(C(=O)c2ccco2)C(C(=O)NC2CCCC2)c2ccco2)cc1 (stereo not drawn),1,·,·,8
O=C(CCN1C(=O)C2C3C=CC(C3)C2C1=O)NCCN1CCCc2ccccc21 (stereo not drawn),·,39*,-2,-4
COc1ccc(-c2cc(-c3cc(F)ccc3O)[nH]n2)cc1OC,8,30*,2,2
O=C(c1ccco1)N1CCN(c2ncnc3c2[nH]c2ccccc23)CC1,-1,3,43*,-8
O=C(Nc1ccccc1)C1=C(O)CC(c2ccoc2)CC1=Nc1ccccc1 (stereo not drawn),4,46*,14,-3
Cc1c(NC2=C(Cl)C(=O)N(c3ccccc3)C2=O)c(=O)n(-c2ccccc2)n1C,0,31*,7,13
Cc1ccccc1N1C(=O)C(Cl)=C(N2CCN(c3ccccc3)CC2)C1=O,·,38*,-1,-4
CCn1cnc2c1c(=O)n(Cc1csc(-c3ccccc3)n1)c(=O)n2Cc1ccccc1,-8,48*,-2,2
